Drawing on PubChem BioAssay (NCI), this text covers growth for eight compounds.

Holding throughout (experiment): NCI-60 one-dose screen, 48 h (100 = growth as untreated, 0 = no growth, -100 = all killed)
In assay [1] the test system is SR leukemia. Conditions: 10 µM unless noted.
Assay [2] relates to RPMI-8226 leukemia. The following applies: 10 µM unless noted.
Assay [3] deals with OVCAR-8 ovarian. Conditions: 10 µM unless noted.
Assay [4] relates to OVCAR-5 ovarian. The following applies: 10 µM unless noted.
The test system of assay [5] is OVCAR-4 ovarian. The following applies: 10 µM unless noted.
For assay [6], the system named is SK-OV-3 ovarian. Conditions: 10 µM unless noted.
In assay [7] the test system is IGROV1 ovarian. Conditions: 10 µM unless noted.
Assay [8] relates to OVCAR-3 ovarian. Conditions: 10 µM unless noted.
In assay [9] the test system is HS 578T breast. Conditions: 10 µM.
Assay [10] relates to NCI/ADR-RES ovarian. Conditions: 10 µM unless noted.
In assay [11] the test system is T-47D breast. Conditions: 10 µM unless noted.
Assay [12] has as its system BT-549 breast. Conditions: 10 µM unless noted.
Assay [13] concerns MDA-MB-435 melanoma. The following applies: 10 µM unless noted.
Assay [14] relates to SW-620 colon. The following applies: 10 µM unless noted.
Assay [15] concerns MCF7 breast. The following applies: 10 µM unless noted.
In assay [16] the test system is HCT-116 colon. Conditions: 10 µM unless noted.
The subject of assay [17] is HCC-2998 colon. Conditions: 10 µM.
Assay [18] has as its system KM12 colon. Conditions: 10 µM unless noted.

This is part of a sample that, as a whole, favours compounds with a hit. Of some 83,000 tested, about 20% had one in any assay.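 Each cell line was grown in a 96-well plate and treated with one concentration of compound for 48 hours. Values below 10 were considered active.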 Values without a mark were called inactive. The source made the active and inactive calls.

Regarding `C=C1[C@@H](O)C[C@H]2C(C)(C)C[C@H](Cl)C[C@]2(C)[C@H]1C[C@H](O)[C@H]1CC(=O)NC1=O`, the growth is 7.18% (active) in [1]; -0.0704% (active) in [2]; -18% (active) in assay [3]; -10.8% (active) in [4]; -36.3% (active) in assay [5]; -29.7% (active) in assay [6]. For the same compound, the growth in assay [7] is -15.4% (active); in assay [8], -27.4% (active); in [9], -15.7% (active); in assay [10] it was -2.98% (active); in assay [11], -20.3% (active); in assay [12] it was -24.1% (active). The growth in assay [13] is -44.6% (active); in assay [14] it was -1.83% (active); in assay [15], -18.8% (active); in assay [16] it was -28.8% (active); in assay [17] it was -44.9% (active); in [18] it was -18% (active).
As for `COc1cc2c(c(OC)c1)C1c3ccccc3NC(=O)N1CC2` (stereo not drawn), the growth was 13.2% in assay [1]; 16.4% in assay [2]; 44.3% in assay [3]; 48.6% in assay [4]; 50.4% in assay [5]; 52.8% in assay [6]. The growth is 60.2% in assay [7]; -6.26% (active) in assay [8]; 16.4% in assay [9]; 1.85% (active) in [10]; 44% in assay [11]; 50.3% in assay [12]. Also, the growth is -48.8% (active) in assay [13]; 20.5% in assay [14]; 18.1% in assay [15]; 30.6% in assay [16]; 53.4% in assay [17]; 26.2% in [18].
`CC(=O)C(C(C)=O)C(c1ccccc1)C(C(C)=O)C(C)=O`: the growth is 105% in [1]; 98.7% in assay [2]; 96.5% in [3]; 102% in assay [4]; 87.1% in assay [5]; 95.4% in [6]. Moreover, the growth in assay [7] was 104%; in [8], 116%; in assay [9] it was 99.8%; in [10], 94.5%; in assay [11], 102%; in [12] it was 105%. Moreover, the growth was 104% in assay [13]; 110% in assay [14]; 90.2% in assay [15]; 91.3% in [16]; 106% in assay [17]; 110% in assay [18].
As to `O=C1/C(=C\c2cccc(OCCCCCOc3ccc(Cl)cc3)c2)N=C2SCCCN12`, the growth was 92.1% in [1]; 40.9% in assay [2]; 53% in [3]; 85.3% in assay [4]; 31.3% in [5]; 93.8% in assay [6]. Besides, the growth is 86.9% in assay [7]; 59.3% in assay [8]; 87% in assay [9]; 45.4% in assay [10]; 26.4% in assay [11]; 57.4% in assay [12]. In addition, the growth was 46.1% in [13]; 86.2% in assay [14]; 68.5% in assay [15]; 52.7% in [16]; 71% in assay [17]; 48.2% in [18].
Take `Cc1cc(N(CCNc2ccnc3cc(Cl)ccc23)Cc2ccc3c(c2)OCO3)nc(N2CCCC2)n1`: the growth in assay [1] is -46.7% (active); in [2], -27.3% (active); in assay [3] it was 7.4% (active); in assay [4], 20.6%; in assay [5] it was -44.9% (active); in assay [6], 40.9%. The growth in assay [7] is -14.4% (active); in assay [8], -30.7% (active); in assay [9], 6.29% (active); in assay [10], 31.1%; in assay [11], -36.4% (active); in [12], -7.74% (active). Moreover, the growth in assay [13] was -69.5% (active); in [14], 8.91% (active); in [15], 7.77% (active); in assay [16], -68.8% (active); in [17], -24.4% (active).
As for `COc1ccc(-n2c(=O)c3ccccc3n(Cc3ccc(C(=O)NO)cc3)c2=O)cc1`, the growth in assay [1] is 7.16% (active); in assay [2], 12%; in assay [3], -0.914% (active); in assay [4], 58.4%; in assay [5], 17.1%; in [6], 28.3%. The growth is 14.4% in assay [7]; 8.92% (active) in [8]; 56.9% in assay [9]; 70.2% in assay [10]; 5.48% (active) in assay [11]; 36.2% in assay [12]. In addition, the growth was -84.2% (active) in [13]; -27.3% (active) in [14]; 25.9% in assay [15]; -19.9% (active) in assay [16]; 34% in assay [17]; -32.9% (active) in [18].
Turning to `CCc1nc2cc(/C=C/C(=O)NO)ccc2c(=O)n1CCc1ccc(OC)cc1`, the growth in assay [1] was 14.3%; in [2], 10.3%; in [3] it was 15.3%; in assay [4] it was 24.2%; in assay [5] it was 39.1%; in assay [6], 6.67% (active). Moreover, the growth in [7] was 40.9%; in assay [8] it was -1.22% (active); in assay [9], 41.8%; in assay [10] it was 9.39% (active); in assay [11], -2.1% (active); in assay [12], 55.1%. Moreover, the growth in assay [13] was 7.73% (active); in assay [14], 5.44% (active); in [15] it was 10.5%; in [16], 1.28% (active); in [17], 48%; in [18], 23.7%.
Regarding `CCOc1cccc(/C=N/NC(=O)c2ccccc2Nc2ccnc(C(F)(F)F)c2)c1O`, the growth was -20.1% (active) in assay [1]; -19.7% (active) in assay [2]; 20.7% in assay [3]; 13% in assay [4]; 25% in [5]; 8.43% (active) in assay [6]. The growth in assay [7] is -13.8% (active); in assay [8], 31.5%; in assay [9], 39.2%; in assay [10], -0.31% (active); in assay [11], 16.5%; in assay [12], 26.4%. The growth in assay [13] is 29.8%; in assay [14], 32.3%; in assay [15] it was 2.99% (active); in [16], 14.7%; in [17], 48.6%; in assay [18], 33.2%.
